{
  "source": "PubChem BioAssay AID2384",
  "about": "(Southern Research Specialized Biocontainment Screening …, 2010)",
  "note": "Out of some 2,300 compounds screened, about 1,100 (48%) were called active. The set was probably picked from earlier hits. Some of the results follow. Potency and affinity values are given separately. A number with no mark means an inactive call. The rule behind the calls is not given here.",
  "data": [
    {"assay": "inhibitors in S. typhi counter-screen strain, dose response, counter-screen for PhoP regulon inhibitor project, fluorescence, 4 h (AID 2384)", "conditions": "S. typhi GFP reporter counter-screen; series mostly up to 150 µM; inhibition: at the top concentration", "units": {"inhibition": "%"}, "values": [
      {"smiles": "CCN(CC(=O)Nc1ccc(C(=O)OC)cc1)C1CCCCC1", "inhibition": 15.5},
      {"smiles": "CC(c1ccccc1)(c1ccccc1)c1ccncc1", "inhibition": -5.37},
      {"smiles": "COc1ccc(C2C(C(=O)NCc3cccnc3)c3ccccc3C(=O)N2C)cc1OC", "note": "(stereo not drawn)", "inhibition": 13},
      {"smiles": "C1=Nc2ccccc2CN1c1ccccc1", "inhibition": 30.4},
      {"smiles": "CCC(Sc1nc2ccncc2[nH]1)C(=O)Nc1ccc(C)c(Cl)c1", "note": "(stereo not drawn)", "inhibition": -0.03},
      {"smiles": "Cc1cc(C(=O)Nc2cccnc2)on1", "inhibition": -13.8},
      {"smiles": "CCCCNC(=O)CCC(=O)Nc1ccc2nc(N3CCC(C)CC3)cc(C)c2c1", "inhibition": -2.01},
      {"smiles": "Cc1cc(N2CCN(C3CCCCC3)CC2)nc2cccc(O)c12", "inhibition": 21.7},
      {"smiles": "COc1cccc2[nH]c3c(N4CCN(Cc5ccc6c(c5)OCO6)CC4)ncnc3c12", "inhibition": 29.9},
      {"smiles": "CCn1c(O)c(N=NC(=O)CNC(=O)/C=C/c2ccco2)c2ccccc21", "inhibition": -2.56},
      {"smiles": "COc1ccc2[nH]cc(C(=O)CCl)c2c1", "inhibition": 12},
      {"smiles": "Cc1ccc(C)c(OCc2ccc(C(=O)NN)o2)c1", "inhibition": 1.74},
      {"smiles": "Cn1ncc(N=Cc2ccccc2O)c1C(=O)N1CCOCC1", "inhibition": 9.29},
      {"smiles": "O=C(NC1CCCCC1)c1ccc(S(=O)(=O)NCc2cccnc2)cc1", "inhibition": -16.9},
      {"smiles": "O=C(Cc1ccc(F)cc1)NC1CCCC1", "inhibition": 9.26},
      {"smiles": "Cc1nc(-c2ccc(C(=O)N3CCOCC3)cc2)cs1", "inhibition": 0.47},
      {"smiles": "CCOc1ccc(OCCSc2nc3ccccc3[nH]2)cc1", "inhibition": 2.54},
      {"smiles": "CCOc1ccc(NC(=S)Nc2cc(C)[nH]n2)cc1", "inhibition": 4.04},
      {"smiles": "Cc1cc(NS(=O)(=O)c2ccc(NC(=S)NC(=O)c3cccnc3)cc2)no1", "inhibition": 2.76},
      {"smiles": "O=S(=O)(Nc1ncccn1)c1ccc(NC(=S)Nc2cccc(Cl)c2)cc1", "inhibition": -59.1},
      {"smiles": "Cc1ccc(NC(=O)OCc2cccs2)cc1", "inhibition": 25.9},
      {"smiles": "CC1CCCC(NC(=O)COC(=O)Cc2c[nH]c3ccccc23)C1C", "note": "(stereo not drawn)", "inhibition": 6.25},
      {"smiles": "Cc1ccc(-c2c(C)n([O-])c3c([n+]2=O)CCCC3)o1", "inhibition": 12.3},
      {"smiles": "COc1ccccc1OCc1nnc(SCC(=O)NCc2ccco2)n1Cc1ccco1", "inhibition": -6.42},
      {"smiles": "COC(=O)c1cc2sccc2n1Cc1nc(-c2ccc(OC)cc2)oc1C", "inhibition": -18.1},
      {"smiles": "O=C(CSc1nc2ncc(Cl)cc2[nH]1)NCC(=O)Nc1ccc(F)c(F)c1F", "inhibition": 36},
      {"smiles": "Nc1ncnc2nc(SCC(=O)Nc3cccc(C(F)(F)F)c3)[nH]c12", "inhibition": -1.35},
      {"smiles": "c1cncc(CSc2ccc(-c3cccs3)nn2)c1", "inhibition": 3.59},
      {"smiles": "COc1ccc(CNc2nc3ccccc3n2C)c(O)c1", "inhibition": 9.23},
      {"smiles": "CCN(CC)S(=O)(=O)c1ccc(/C(O)=C(\\C#N)c2nc3ccccc3n2C)cc1", "inhibition": -35.8},
      {"smiles": "Cn1c(-c2ccc(CN3CCCCC3)o2)nc2ccccc21", "inhibition": 5.64},
      {"smiles": "CC1=C(c2ccccc2)SC2=NCCN21", "inhibition": 12.6},
      {"smiles": "COCc1[nH]nc2c1C(c1c(F)cccc1Cl)C(C#N)=C(N)O2", "note": "(stereo not drawn)", "inhibition": 14.4}
    ]}
  ]
}
